{"source": "PubChem BioAssay (EPA / NIEHS)", "note": "Activity calls are given as the source filed them. Rule for the calls: active = hit-call score of the fitted dose curve at least 0.9, where 1 is the maximum; inactive = score below 0.9."}
{"target": "Cytochrome P450 2C18 (Homo sapiens) (UniProt P33260)", "sequence (P33260 whole entry, looked up)": "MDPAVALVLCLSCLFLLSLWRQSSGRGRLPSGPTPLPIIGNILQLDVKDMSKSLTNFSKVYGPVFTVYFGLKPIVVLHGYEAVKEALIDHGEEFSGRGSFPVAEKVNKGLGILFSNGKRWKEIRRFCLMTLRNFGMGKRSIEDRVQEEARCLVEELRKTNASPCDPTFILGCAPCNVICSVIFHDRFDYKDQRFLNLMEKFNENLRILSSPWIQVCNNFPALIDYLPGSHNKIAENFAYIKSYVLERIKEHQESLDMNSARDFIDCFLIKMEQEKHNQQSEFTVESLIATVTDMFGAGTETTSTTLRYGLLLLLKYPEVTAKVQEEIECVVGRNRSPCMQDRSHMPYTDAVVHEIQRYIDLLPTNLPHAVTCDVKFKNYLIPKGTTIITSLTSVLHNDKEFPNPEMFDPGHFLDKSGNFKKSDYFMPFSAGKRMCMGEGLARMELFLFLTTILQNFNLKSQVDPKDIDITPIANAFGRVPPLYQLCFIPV", "experiment": "NVS_ADME_hCYP2C18: NovaScreen (NVS) CYP450-related Enzyme Activity (ADME) Assay for human CYP2C18 (AID 2283103)", "experimental": "NVS_ADME_hCYP2C18 is a biochemical, single-readout assay that uses extracted gene-proteins in a cell-free assay. Measurements were taken 0.5 hour after chemical dosing in a 96-well plate.NVS_ADME_hCYP2C18 is one of one assay component(s) measured or calculated from the NVS_ADME_hCYP2C18 assay. It is designed to make measurements of enzyme activity, a form of enzyme reporter, as detected with fluorescence intensity signals by Fluorescence technology.Data from the assay component NVS_ADME_hCYP2C18 was analyzed into 1 assay endpoint. This assay endpoint, NVS_ADME_hCYP2C18, was analyzed in the positive analysis fitting direction relative to Acetonitrile as the negative control and baseline of activity. Using a type of enzyme reporter, loss-of-signal activity can be used to understand changes in the enzymatic activity as they relate to the gene CYP2C18. Furthermore, this assay endpoint can be referred to as a primary readout, because this assay has produced multiple assay endpoints where this one serves a enzymatic activity function. To generalize the intended target to other relatable targets, this assay endpoint is annotated to the cyp intended target family, where the subfamily is xenobiotic metabolism.\nBinding assays used specific radioligands (tritiated, iodinated) with non-radioactive competitive displacement ligands in agonist or antagonist protocols (as indicated) and various reference compounds and inhibitors to titrate specific binding to receptors and transporters. Most enzyme assays (CYPs, kinases, phosphatases, proteases, HDACs) used recombinant protein and specific substrates (fluorescence mostly, some colorimetric and radioactive) and inhibitors, followed by a biochemical separation of substrate and product. All assays for the biochemical HTS were initially run in duplicate at a single concentration (10 uM for CYP450 assays and 25 uM for all others). Assay-chemical combinations meeting a pre-defined threshold (e.g., 30% inhibition and other criteria defined below) were then run in singleton concentration-response format with maximum concentration of 20 uM for CYPs and 50 uM for all others. Each assay was run with positive and negative controls, and concurrent controls on every plate. The follow-up (secondary) screen tested active chemical-pairs in concentration series, as well as a few additional assays not tested in the primary screen, some selected negative inactives, and several cases re-run in the concentration series for confirmatory purposes."}
{"molecule": "CCOC1Oc2ccc(OS(C)(=O)=O)cc2C1(C)C", "note": "(configuration not stated)", "AC50": "5.65 µM (active)"}
{"molecule": "CC(C)(C)C(O)/C(=C\\c1ccc(Cl)cc1Cl)n1cncn1", "note": "(configuration not stated)", "AC50": "0.0386 µM (active)"}
{"molecule": "CN1CSC(=S)N(C)C1", "AC50": "4.32 µM (active)"}
{"molecule": "Oc1ccc(Cl)cc1Cc1ccccc1", "AC50": "6.87 µM (active)"}
{"molecule": "CC[C@H](C)[C@H]1O[C@]2(C=C[C@@H]1C)C[C@@H]1C[C@@H](C/C=C(\\C)[C@@H](O[C@H]3C[C@H](OC)[C@@H](O[C@H]4C[C@H](OC)[C@@H](O)[C@H](C)O4)[C@H](C)O3)[C@@H](C)/C=C/C=C3\\CO[C@@H]4[C@H](O)C(C)=C[C@@H](C(=O)O1)[C@]34O)O2", "note": "(tested in a mixture with another compound)", "AC50": "5.02 µM (active)"}
{"molecule": "O=C(O)C(F)(F)C(F)(F)C(F)(F)C(F)(F)C(F)(F)C(F)(F)C(F)(F)F", "outcome": "inactive"}
{"molecule": "COc1nn(CSP(=S)(OC)OC)c(=O)s1", "AC50": "3.67 µM (active)"}
{"molecule": "CC(C)(C)C(O)C(Oc1ccc(Cl)cc1)n1cncn1", "note": "(configuration not stated)", "AC50": "7.93 µM (active)"}
{"molecule": "O=S(=O)(O)C(F)(F)C(F)(F)C(F)(F)C(F)(F)C(F)(F)C(F)(F)C(F)(F)C(F)(F)F", "AC50": "0.875 µM (active)"}
{"molecule": "CC(C)N(C(=O)COc1nnc(C(F)(F)F)s1)c1ccc(F)cc1", "AC50": "5.82 µM (active)"}
{"molecule": "COP(=S)(OC)Oc1ccc([N+](=O)[O-])cc1", "AC50": "2.7 µM (active)"}
{"molecule": "CCCN(CCOc1c(Cl)cc(Cl)cc1Cl)C(=O)n1ccnc1", "AC50": "0.588 µM (active)"}
